From PubChem BioAssay
Activity calls are given as the source filed them.

Experiments:
Albumin (Bos taurus) = Albumin (Bos taurus) (UniProt P02769); test: compounds binding labelled BSA control protein – biochemical, small-molecule microarray, Alexa647 label, 635/667 nm fluorescence, artefact control for SMM control protein annotation, profiling panel (AID 1118); settings: BSA-A647 binding, fluorescence 635 nm, higher = more signal;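 note: score merges 667 nm emission intensity and signal-to-noise per printed compound spot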
[1] = probe aXIP binding to arrayed compounds – biochemical, NeuroSMM set, 635/667 nm fluorescence, primary screen (AID 1119); settings: small-molecule microarray, higher = more signal, called active from +8 up or from −8 down;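 note: probe is the protein aXip251-270 applied at 1 µg/mL to compound-printed slides; binding of probe to printed compounds measured as 667 nm fluorescence plus signal to noise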
[2] = probe aNOTCH3 binding on compound microarray – biochemical, small-molecule microarray, 635/667 nm fluorescence, primary screen (AID 1120); settings: higher = more signal;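 note: probe is a biotin-tagged antibody raised against NOTCH3 rather than NOTCH3 protein; score merges spot fluorescence near 667 nm with spot signal to noise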
[3] = probe aNOTCH2 binding on compound microarray – biochemical, small-molecule microarray, 635/667 nm fluorescence, primary screen (AID 1121); settings: higher = more signal;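 note: score merges feature fluorescence read at 667 nm with its signal to noise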
[4] = target: Carbonic anhydrase 2 (Homo sapiens) (UniProt P00918); test: compounds binding carbonic anhydrase 2 – biochemical, small-molecule microarray, Alexa647-labelled CAII, profiling panel (AID 1122); settings: CAII-A647 binding fluorescence, higher = more signal
[5] = COS7 lysate on small-molecule microarray, probe aHis, 635 nm (AID 1123); settings: COS7 cell lysate, fluorescence, higher = more signal;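 note: z-score combines 667nm fluorescence intensity with signal-to-noise per printed compound spot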
[6] = probe aLAP1 signal on lysate-treated microarray – cell lysate, small-molecule microarray, COS7 lysate, primary screen (AID 1124); settings: probe aLAP1, fluorescence, higher = more signal;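 note: lysate comes from COS7 cells expressing LAP1 and is applied at 0.3 µg/mL; score merges spot fluorescence near 667 nm with signal-to-noise over triplicate slides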
Sam68 (KHDRBS1) = test: compounds binding KHDRBS1 protein – biochemical, small-molecule microarray, 635 nm fluorescence, primary screen (AID 1125); settings: higher = more signal;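 note: score merges 667 nm channel intensity with signal to noise over triplicate slides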
[7] = system: Chordin-like protein 2 (CHRDL2); test: compounds binding chordin-like 2 – biochemical, small-molecule microarray, 635 nm fluorescence, primary screen (AID 1126); settings: fluorescence 635 nm, higher = more signal;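 note: printed compound slides probed with Chrdl2 protein at 4 µg/mL for 1 h at 4 C; score merges 667 nm emission intensity with signal to noise over three replicate slides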
[8] = target: Concanavalin-A (Canavalia ensiformis) (UniProt P02866); test: compounds binding concanavalin A lectin – biochemical, small-molecule microarray, Alexa647 label, 635 nm, artefact control for SMM control protein annotation, primary screen (AID 1127); settings: ConA-A647 binding fluorescence, higher = more signal;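 note: z combines 667 nm emission intensity with signal-to-noise across three replicate slides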
Concanavalin-A (Canavalia ensiformis), sequence (P02866 whole entry, looked up): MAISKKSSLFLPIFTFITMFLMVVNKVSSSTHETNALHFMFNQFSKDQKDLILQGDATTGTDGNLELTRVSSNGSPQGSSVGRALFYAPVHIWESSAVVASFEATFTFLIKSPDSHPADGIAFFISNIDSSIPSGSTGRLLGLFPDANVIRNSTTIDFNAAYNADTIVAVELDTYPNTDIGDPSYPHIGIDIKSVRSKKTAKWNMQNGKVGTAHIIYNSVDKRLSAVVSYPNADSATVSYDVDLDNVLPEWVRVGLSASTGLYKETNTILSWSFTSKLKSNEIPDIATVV

Albumin (Bos taurus), sequence (P02769 whole entry, looked up): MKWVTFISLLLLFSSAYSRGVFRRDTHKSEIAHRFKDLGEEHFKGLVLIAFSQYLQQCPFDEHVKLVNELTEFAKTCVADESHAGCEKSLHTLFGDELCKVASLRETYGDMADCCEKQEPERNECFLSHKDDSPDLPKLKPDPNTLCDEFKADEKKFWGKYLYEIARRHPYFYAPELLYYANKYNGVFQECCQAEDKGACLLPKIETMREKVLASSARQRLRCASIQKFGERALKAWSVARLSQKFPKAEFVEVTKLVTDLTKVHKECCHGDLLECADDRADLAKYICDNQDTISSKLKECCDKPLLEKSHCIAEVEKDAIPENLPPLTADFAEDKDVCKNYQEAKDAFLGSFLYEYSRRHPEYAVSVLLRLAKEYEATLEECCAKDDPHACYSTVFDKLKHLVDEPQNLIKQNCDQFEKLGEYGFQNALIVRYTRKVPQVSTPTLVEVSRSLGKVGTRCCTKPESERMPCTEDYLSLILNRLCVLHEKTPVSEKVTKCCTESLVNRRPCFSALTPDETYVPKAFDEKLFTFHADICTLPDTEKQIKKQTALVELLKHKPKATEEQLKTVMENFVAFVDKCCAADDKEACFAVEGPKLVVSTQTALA

Row | SMILES | composite z-score (Albumin (Bos taurus)) | composite Z-score [1] | composite z-score [2] | composite z-score [3] | composite z-score [4] | composite z-score [5] | composite z-score [6] | composite z-score (Sam68 (KHDRBS1)) | composite z-score [7] | composite z-score [8]
1 | O=C1O[C@@H](c2ccccc2)[C@@H](c2ccccc2)N2[C@@H](c3ccccc3OCCO)[C@]3(C(=O)Nc4ccc(C#CC5=CCCCC5)cc43)[C@@H](C(=O)Nc3nc4ccccc4s3)[C@H]12 | 0.778 | 0.243 (inactive) | 0.0715 | -0.0583 | 0.272 | 1.39 | 0.399 | 1.3 | 0.309 | 1.06
2 | [N-]=[N+]=NCc1ccccc1[C@@H]1OC(c2ccc(OCCCO)cc2)=N[C@]1(Cc1ccccc1N=[N+]=[N-])C(=O)N1CCOCC1 | 0.809 | 0.105 (inactive) | 0.387 | 0.408 | 0.765 | 2.9 | 0.493 | 1.29 | -0.119 | 1.21
3 | CC1(C)[C@@H]2CC(C(O)C3C=CC4C(=O)N(c5ccccc5)C(=O)C4N3Nc3ccccc3)=C[C@H]1C2 (stereo not given in full) | 0.566 | -0.212 (inactive) | -0.0144 | 0.0127 | 0.408 | 1.61 | 0.322 | 0.031 | 0.684 | 0.566
4 | O=C1O[C@H](c2ccccc2)[C@H](c2ccccc2)N2[C@H]1[C@@H](C(=O)Nc1nc3ccccc3s1)[C@]1(C(=O)Nc3ccc(C#CC4(O)CCCCCC4)cc31)[C@H]2c1ccc(OCCO)cc1 | 0.8 | 0.905 (inactive) | -0.0562 | 0.146 | 0.219 | 1.46 | 1.7 | 1.3 | 0.508 | 1.11
5 | COc1ccc([C@H]2OC[C@@H]3CC4(CC=CC4)C(=O)N32)cc1 | -0.505 | 0.544 (inactive) | 0.146 | -0.0662 | 0.278 | 0.383 | -0.129 | 0.964 | 1.54 | -0.572
6 | O=C1OCCC/C=C\[C@H]2OC34C=CCN(Cn5nnc6ccccc65)C(=O)[C@H]3N(CCCCCCO)C(=O)[C@@H]4C12 (stereo not given in full) | -0.265 | 0.236 (inactive) | -0.262 | -0.101 | 0.652 | 2.13 | -0.368 | 0.839 | -1.25 | -0.472
7 | C=CCOC(=O)[C@H]1[C@@H]2C(=O)O[C@@H](c3ccccc3)[C@@H](c3ccccc3)N2[C@@H](c2ccc(OCCOC(=O)[C@@H]3C[C@@H]4C(=O)N[C@@H](CCCC[N+](C)(C)C)C(=O)N4[C@@H]3c3ccc(O)cc3)cc2)[C@]12C(=O)Nc1ccccc12 | 0.0987 | 0.0848 (inactive) | 0.011 | -0.171 | 0.624 | 0.875 | 0.284 | 1.31 | 1.08 | 1.12
8 | COCCCNC(=O)C1N=C(c2ccc(OCCCO)cc2)N(c2ccccc2)O1 (stereo not given) | 0.107 | -0.442 (inactive) | 0.0836 | -0.112 | 0.778 | 0.388 | -0.193 | 1.3 | -0.289 | 1.04
9 | C=CC[C@@]1(C(N)=O)N=C(c2ccc(OCCCO)cc2)O[C@@H]1c1ccccc1CN=[N+]=[N-] | 0.85 | -0.631 (inactive) | 0.185 | -0.0712 | 0.875 | 3.25 | 1.13 | 1.3 | -0.41 | 1
10 | CC(C)(C)C(=O)N[C@@H](c1ccc(Cl)cc1)[C@]1(C)C[C@H]1C1CCCCC1 | 0.886 | -0.149 (inactive) | 0.449 | 0.347 | 0.505 | 2.12 | 0.968 | 1.29 | -0.319 | 1.19
11 | COc1ccc(C(O)C2C=CC3C(=O)NC(=O)C3N2Nc2ccccn2)c2ccccc12 (stereo not given) | 0.304 | 0.224 (inactive) | -0.0431 | -0.101 | 0.879 | 0.452 | -0.14 | -0.328 | 0.485 | 0.495
12 | COc1cc2c(cc1OC)CN(C(=O)[C@H]1[C@@H]3C(=O)O[C@@H](c4ccccc4)[C@@H](c4ccccc4)N3[C@@H](c3ccc(O)cc3)[C@]13C(=O)Nc1ccc(C#CC4=CCCCC4)cc13)CC2 | 0.672 | 0.721 (inactive) | 0.533 | -0.0411 | 0.561 | 1.74 | 0.969 | 1.31 | 0.575 | 1.14
13 | COC(=O)[C@@]1(Cc2ccc(OC)cc2)[C@H]2c3cc(C(=O)N(C)C)n(CCN4CNCC4=O)c3C[C@H]2CN1C(=O)c1ccccc1 | 0.854 | -0.704 (inactive) | 0.0539 | 0.0228 | 0.879 | 0.287 | 0.898 | -0.668 | -0.386 | -0.61
14 | COCCCN1C(=O)[C@@]2(c3ccc([N+](=O)[O-])cc3)CC(=O)N(C3CCCCC3)[C@@H]2c2ccc(CO)cc21 | -0.132 | 0.0221 (inactive) | -0.207 | -0.153 | -0.277 | 0.143 | -0.322 | 0.134 | 0.778 | 0.734
15 | O=C1C2C=CC(C(O)c3ccc(F)cc3)N(Nc3ccccc3F)C2C(=O)N1c1ccccc1 (stereo not given) | 0.983 | 0.482 (inactive) | 0.323 | -0.0194 | 0.823 | 3.13 | -0.0953 | 1.13 | -0.868 | 0.493
16 | C=CCNC(=O)[C@H]1[C@@H]2C(=O)O[C@@H](c3ccccc3)[C@@H](c3ccccc3)N2[C@@H](c2ccc(OCCO)cc2)[C@]12C(=O)Nc1ccc(C#CC3=CCCCC3)cc12 | 0.17 | 0.0758 (inactive) | -0.0933 | -0.0703 | 0.338 | 0.999 | 0.272 | 1.31 | 0.105 | 0.994
17 | C=CCOC(=O)[C@@H]1[C@H]2C(=O)O[C@H](c3ccccc3)[C@H](c3ccccc3)N2[C@H](c2ccc(OCCOC(=O)[C@@H]3C[C@@H]4C(=O)N[C@@H](Cc5ccccc5)C(=O)N4[C@@H]3c3ccc(O)cc3)cc2)[C@@]12C(=O)Nc1ccc(I)cc12 | -0.47 | 0.364 (inactive) | 0.251 | -0.0984 | 0.299 | 1.28 | 0.0186 | 1 | 0.918 | 1.18
18 | CCN(CC)c1ccc(N2CC=CC34O[C@@H]5/C=C\CCC(C)OC(=O)C5[C@H]3C(=O)N(C(CO)C(C)C)[C@@H]4C2=O)cc1 (stereo not given in full) | -0.451 | 0.211 (inactive) | -0.222 | -0.175 | 0.894 | 0.595 | -0.387 | 0.213 | -0.263 | -1.77
19 | NCCCCCNC(=O)[C@@H]1C[C@@H]2C(=O)N[C@@H](Cc3ccccc3)C(=O)N2[C@@H]1c1cccc(OCCO)c1 | 0.654 | 0.376 (inactive) | 0.0087 | -0.112 | 0.698 | 1.18 | 0.463 | 0.861 | -0.0335 | 1.05
20 | COc1cc2c(cc1OC)CN(C(=O)[C@H]1[C@@H]3C(=O)O[C@@H](c4ccccc4)[C@@H](c4ccccc4)N3[C@@H](c3ccc(O)cc3)[C@]13C(=O)Nc1ccc(C#CCNC(N)=O)cc13)CC2 | -0.176 | -0.136 (inactive) | 0.0397 | -0.165 | 0.169 | 0.103 | 0.523 | -0.0579 | 0.702 | 0.212
21 | CC(C)N1C(=O)c2ccccc2[C@](C)(C(=O)NCc2ccccc2)[C@@H]1c1ccc(CO)cc1 | 0.182 | 1.32 (inactive) | -0.245 | -0.0323 | 0.703 | -0.129 | 0.967 | -0.484 | -0.798 | -0.866
22 | CN1C(=O)C2C=CC(C(O)C3CC=CCC3)N(NC(=O)OC(C)(C)C)C2C1=O (stereo not given) | 1.03 | 3.41 (inactive) | 0.178 | -0.121 | 0.713 | 3.19 | 0.532 | 1.32 | 0.547 | 0.627
23 | [N-]=[N+]=NCc1ccccc1C[C@]1(C(=O)N2CCOCC2)N=C(c2ccc(OCCCO)cc2)O[C@H]1c1ccccc1N=[N+]=[N-] | 0.889 | -0.235 (inactive) | 0.311 | -0.0301 | 0.53 | 2.53 | 0.798 | 1.34 | 0.519 | 1.04
24 | COC(=O)c1c(CC[C@@H](CO)NC(=O)N[C@@H](C)Cn2cc(C3(O)CCCCC3)nn2)oc(C(C)=O)c1C(=O)OC | 0.0745 | 0.502 (inactive) | 0.0596 | -0.0466 | 0.421 | 0.377 | -0.0869 | 1.29 | 1.02 | 1.02
25 | COC(=O)C(CC#Cc1ccc2c(c1)[C@]1(C(=O)N2)[C@H](C(=O)O)[C@H]2C(=O)O[C@H](c3ccccc3)[C@H](c3ccccc3)N2[C@@H]1c1ccc(O)cc1)C(=O)OC | -0.266 | -1.69 (inactive) | -0.274 | -0.181 | 0.66 | 1.07 | 0.898 | 0.661 | -0.872 | -0.417
26 | COC(=O)[C@@]1(Cc2ccc(F)cc2)[C@H]2c3cc(C(=O)N4CCCC4)n(Cc4cc(C)n(C)n4)c3C[C@H]2CN1C(=O)c1ccccc1 | 1.09 | 2.46 (inactive) | 0.318 | 0.385 | 0.664 | 3.58 | 1.14 | 1.32 | -0.642 | 1.14
27 | [N-]=[N+]=Nc1ccccc1C[C@]1(C(N)=O)N=C(c2ccc(OCCCO)cc2)O[C@H]1c1ccccc1 | 0.989 | 0.364 (inactive) | 0.0556 | -0.106 | 0.662 | 2.59 | 0.386 | 0.974 | -1.18 | 0.6
28 | C=CCOC(=O)[C@@H]1[C@H]2C(=O)O[C@H](c3ccccc3)[C@H](c3ccccc3)N2[C@H](c2ccc(OCCOC(=O)[C@@H]3C[C@@H]4C(=O)N5CCC[C@H]5C(=O)N4[C@@H]3c3ccc(O)cc3)cc2)[C@@]12C(=O)Nc1ccc(I)cc12 | 0.71 | 1.23 (inactive) | -0.0831 | -0.145 | 0.419 | 1.33 | -0.0072 | 1.19 | 0.593 | 1.12
